Measurements: PubChem BioAssay
The source made the active and inactive calls.

biological target: Homeobox protein Hox-A13 (Mus musculus) (UniProt Q62424); assay: inhibitors of HoxA13-DNA binding, primary screen, biochemical, fluorescence polarization, labeled oligonucleotide (AID 1185); conditions: 15 min, higher = more signal, called active from +8 up or from −8 down
Sequence (Q62424 whole entry, looked up): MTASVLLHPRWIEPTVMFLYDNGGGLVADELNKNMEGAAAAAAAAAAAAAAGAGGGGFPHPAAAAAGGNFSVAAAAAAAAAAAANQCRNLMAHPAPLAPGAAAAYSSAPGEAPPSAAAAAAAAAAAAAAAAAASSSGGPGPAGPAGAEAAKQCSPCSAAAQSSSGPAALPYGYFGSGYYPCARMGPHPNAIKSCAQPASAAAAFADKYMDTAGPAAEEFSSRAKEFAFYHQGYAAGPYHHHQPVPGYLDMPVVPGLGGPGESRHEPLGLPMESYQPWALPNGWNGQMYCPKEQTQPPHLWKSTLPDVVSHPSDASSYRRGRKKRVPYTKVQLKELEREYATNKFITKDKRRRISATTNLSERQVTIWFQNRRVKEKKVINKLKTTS

z-score, inactive:
CC(C)CN1CCc2nc(-c3ccccc3)c3c(c2C1)CO[C@@H](C)C3 -4.73
CO[C@@H](C1CCCCC1)[C@@H](C)[C@H](OCc1cccc(Br)c1)[C@@H](C)CO -4.53
CCCNC(=O)OC[C@H]1O[C@H](CCON=C[C@@H](NS(=O)(=O)c2ccc(C)cc2)[C@H](C)C=CCC(=O)OC)C=C[C@@H]1Oc1ccc(OC)cc1 -4.48
CC(C)CON=C1C[C@@H](O)[C@@H](O)[C@@H]2[C@@H]3C(=O)N([C@@H](C)c4ccccc4)C(=O)[C@@H]3CC[C@@H]12 -2.35
CCOC(=O)CCN1C(=O)[C@H]2[C@H]3[C@H](O)[C@H](O)CC(=NO[C@@H]4O[C@H](CO)[C@@H](O)[C@H](O)[C@H]4O)[C@H]3CC[C@H]2C1=O -0.139
CCN1C(C)=C(C(=O)OC)[C@@H](c2ccccc2)N2C(=O)[C@](O)(C(=O)OC)CC(C(C)=O)=C12 0.334
O=C1CCCC=C1C(O)COCc1ccccc1 (centres undefined) -3.62
CCOC(=O)[C@H](Cc1ccccc1)NC(=O)CCC1CC(OC(=O)NCc2cccc3ccccc23)CC2(CCCC(COC(=O)NCCOc3ccccc3)O2)O1 (some centres undefined) -2.04
C[C@@H](c1ccccc1)N1C(=O)[C@H]2[C@H]3[C@H](O)[C@H](O)CC(=NNC(=O)OCc4ccccc4)[C@@H]3CC[C@H]2C1=O 0.963
CC(CCN1CCCc2nc(C)c(C)cc21)=NOC[C@@H](C)[C@H](OCc1ccccc1)C(C)C -3.09
CON=C(C)CCN1CCCCc2nc(C)c(C)cc21 -2.24
CCCNC(=O)OC[C@H]1O[C@H](CCON=C2C[C@@H](O)[C@@H](O)[C@@H]3[C@@H]4C(=O)N(CC)C(=O)[C@@H]4CC[C@@H]23)C=C[C@@H]1Oc1ccc(OC)cc1 -7.64
CCOC(=O)[C@H](CC(C)C)NC(=O)CCC1CC(OC(=O)NCc2ccc3c(c2)OCO3)CC2(CCCC(COC(=O)NCCC(C)C)O2)O1 (some centres undefined) -1.7
COC(=O)[C@H](C)NC(=O)CCC1CC(OC(=O)NCCc2ccc(F)cc2)CC2(CCCC(COC(=O)NCCc3ccccc3OC)O2)O1 (some centres undefined) -6.13
CC(CCN1CCCc2nc(C)c(C)cc21)=NO[C@H](C)c1cn([C@@H]2COC[C@H]2O)nn1 -6.65
CON=C1c2cc(OC)ccc2O[C@H](c2cccc(OC)c2)[C@H]1O -0.365
O=C1C2=CC[C@H]3C(=O)N(Cc4ccccc4)C(=O)[C@H]3[C@H]2[C@H](O)[C@@H]2O[C@H]12 -5.55
COC(=O)[C@H](C)NC(=O)CCC1CC(OC(=O)NCCc2ccc(F)cc2)CC2(CCCC(COC(=O)NCCOc3ccccc3)O2)O1 (some centres undefined) -1.1
O=C1[C@H]2[C@H]3[C@H](O)[C@H](O)CC(=NOC[C@@H](O)COCc4ccco4)[C@@H]3CC[C@H]2C(=O)N1Cc1ccc2c(c1)OCO2 0.263
CO[C@@H]1COC(=O)[C@@H]2CCCN2C(=O)[C@@H](C)COC(=O)CCC[C@H]1C 0.694
CCOC(=O)CCN1C(=O)[C@H]2[C@H]3[C@H](O)[C@H](O)CC(=NO[C@@H]4O[C@H](CO)[C@@H](O)[C@H](O)[C@H]4O)[C@@H]3CC[C@H]2C1=O 0.142
CSCC[C@@H]1NC(=O)CC=C[C@@H](C)COC(=O)[C@H](C)COC1=O 0.0971
C[C@@H](c1ccccc1)N1C(=O)[C@H]2[C@H]3[C@H](O)[C@H](O)CC(=NOCc4ccccc4)[C@@H]3CC[C@H]2C1=O -3
CC[C@@H](c1ccccc1)n1c(=O)n2n(c1=O)[C@H]1[C@H](O)[C@@H]3O[C@@H]3C(=NOCc3ccccc3)[C@H]1CC2 -4.2
